# In the supplement of paper PMC7380943:
# ± gives the standard deviation of the averaged measurements.
# Test system: CLZ3 (HCA2 human fibroblast dual HR-NHEJ reporter)
# Assay: NHEJ repair efficiency (GFP+ cells) relative to control (log10 fold); higher = more non-homologous end joining
# Details: 5 µM; doxycycline 0.5 ug/mL
# 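Note: compound given one day ahead of doxycycline, which switches on I-SceI endonuclease to cut the chromosomally integrated reporter and create DSBs.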
row,Compound,NHEJ repair efficiency (log10)
1,O=c1c2ccccc2nc2n1CCc1c-2[nH]c2ccccc12 [Rutecarpine],-0.038
2,O=Cc1ccc(CO)o1 [5-Hydroxymethyl-2-furaldehyde (5-HMF)],-0.174
3,C[C@@H]1O[C@@H](O[C@H]2[C@H](OC(=O)[C@]34CCC(C)(C)C[C@H]3C3=CC[C@@H]5[C@@]6(C)C[C@H](O)[C@H](O[C@@H]7O[C@H](CO)[C@@H](O)[C@H](O[C@@H]8O[C@H](CO)[C@@H](O)[C@H](O)[C@H]8O)[C@H]7O)C(CO)(CO)[C@@H]6CC[C@@]5(C)[C@]3(C)C[C@H]4O)OC[C@H](O)[C@@H]2O)[C@H](O)[C@H](O)[C@H]1O[C@@H]1OC[C@@H](O)[C@H](O[C@@H]2OC[C@](O)(CO)[C@H]2O)[C@H]1O [Platycodin D2],-0.00927
4,CC(=O)[C@H]1CC[C@H]2[C@@H]3CCC4=CC(=O)CC[C@]4(C)[C@H]3CC[C@]12C [Lutin],0.0637
5,COC(=O)C1=CO[C@@H](O[C@@H]2O[C@H](CO)[C@@H](O)[C@H](O)[C@H]2O)[C@@H]2[C@@H](C)[C@@H](O)C[C@H]12 [Loganin],0.226
6,C[C@@H]1O[C@@H](OC[C@H]2O[C@@H](Oc3cc(O)c4c(c3)O[C@H](c3ccc(O)c(O)c3)CC4=O)[C@H](O)[C@@H](O)[C@@H]2O)[C@H](O)[C@H](O)[C@H]1O [Eriocitrin],0.00276
7,O=C(O)c1cc(O)c2c(c1)[C@@H]([C@H]1c3cc(C(=O)O)cc(O)c3C(=O)c3c(O[C@@H]4O[C@H](CO)[C@@H](O)[C@H](O)[C@H]4O)cccc31)c1cccc(O[C@@H]3O[C@H](CO)[C@@H](O)[C@H](O)[C@H]3O)c1C2=O [Sennoside B],-0.162
8,COc1cc(C2Oc3cc([C@H]4Oc5cc(O)cc(O)c5C(=O)[C@@H]4O)ccc3OC2CO)ccc1O (stereo not given in full) [Silymarin Ⅱ],-0.124
9,OC[C@H]1O[C@H](OC[C@H]2O[C@H](O[C@]3(CO)O[C@H](CO)[C@@H](O)[C@@H]3O)[C@H](O)[C@@H](O)[C@@H]2O)[C@H](O)[C@@H](O)[C@H]1O [Raffinose],-0.133
10,COc1ccc(C(=O)O)cc1 [Anisic Acid],0.0832
11,C[N+](C)(C)CC(=O)O [Betaine],-0.243
12,CC=C1[C@H](O[C@@H]2O[C@H](CO)[C@@H](O)[C@H](O)[C@H]2O)OC=C(C(=O)OC)[C@H]1CC(=O)OC[C@H]1O[C@@H](OCCc2ccc(O)cc2)[C@H](O)[C@@H](O)[C@@H]1O (stereo in doubt) [Specnuezhenide],0.00632
13,COc1cc2c(cc1O)CC[n+]1cc3c(OC)c(OC)ccc3cc1-2 [Jatrorrhizine],-0.00725
14,COc1cc2c(cc1OC)[C@@H]1Cc3ccc(OC)c(OC)c3CN1CC2 [Rotundine],-0.0594
15,"COc1cc(OC)c2ccc(=O)oc2c1 [5,7-Dimethoxycoumarin]",0.0653
16,CC(=O)O[C@@H]1C[C@@]23C[C@@]24CC[C@H](O[C@@H]2OC[C@@H](O)[C@H](O)[C@H]2O)C(C)(C)[C@@H]4CC=C3[C@]2(C)C[C@@H]3OC4(C[C@@H](C)[C@@H]3[C@@]12C)OC(O)C1(C)OC41 (stereo not given in full) [Cimicifugoside],0.0323
17,COc1cc(/C=C/C(=O)CC(=O)/C=C/c2ccc(O)c(OC)c2)ccc1O [Curcumin],0.317
18,COc1cc2ccc(=O)oc2c(OC)c1O [Isofraxidin],-0.0516
19,O=Cc1ccc(O[C@@H]2O[C@H](CO)[C@@H](O)[C@@H](O)[C@H]2O)cc1 [Helicide],0.119 ± 0.097
20,C[C@H](CCC(=O)O)[C@H]1CC[C@H]2[C@@H]3CC[C@@H]4C[C@H](O)CC[C@]4(C)[C@H]3C[C@H](O)[C@]12C [Deoxycholic acid],-0.0363
21,COc1cc2c(=O)c(-c3ccc(O)cc3)coc2cc1O [Glycitein],0.0336
22,C/C1=C\CC[C@]23O[C@H]2[C@@H](OC3=O)c2c(C)coc2C1 [Linderane],-0.0245
23,C[C@@H]1O[C@@H](OC[C@H]2O[C@@H](OCCc3ccc(O)c(O)c3)[C@H](O)[C@@H](O)[C@@H]2OC(=O)/C=C/c2ccc(O)c(O)c2)[C@H](O)[C@H](O)[C@H]1O [Forsythoside A],0.0797
24,COc1cc2c(cc1OC)[C@H]1[C@@H](C)c3ccc(OC)c(OC)c3CN1CC2 [Corydaline],-0.196
25,CC1OC(OC2C(OC3CCC4(C)C(CCC5(C)C4CC=C4C6CC(C)(C)CCC6(C(=O)OC6OC(COC7OC(CO)C(O)C(O)C7O)C(O)C(O)C6O)CCC45C)C3(C)CO)OCC(O)C2O)C(O)C(O)C1O (stereo not given) [Dipsacoside B],-0.0161 ± 0.011
